Data: ChEMBL document CHEMBL4513216, “Probing the Open Global Health Chemical Diversity Library for Multistage-Active Starting Points for Next-Generation Antimalarials” (ACS Infect Dis, 2020)
Screen size: about 69,000 compounds; about 8,600 (12%) showed an effect of 50% or more. The full list was thinned out, with strong results kept by preference.

tested on: Plasmodium berghei; assay: Screen against P. berghei liver stage (PbLuc), transformed with Luciferase, at 10uM; type: functional, HepG2; settings: tested at 10 uM

| Structure (SMILES) | INHIBITION |
| --- | --- |
| Cc1cscc1C(=O)N1CCCC1CC(=O)c1cnn(C)c1 (stereo unspecified) | 12.7% |
| Cc1ccc(CNC(=O)c2nc3c(o2)CN(C(=O)c2cccnc2)C3)o1 | -21.1% |
| CN(C)c1ncc(-c2cccc(F)c2)c(C2CNCCO2)n1 (stereo unspecified) | 8.72% |
| O=C(Cc1cccnc1)N1CCCC(c2cc(C(F)(F)F)[nH]n2)C1 (stereo unspecified) | 50.8% |
| Cc1cc(C)nc(NCc2cc3n(n2)CCCN(C(=O)C2CCC2)C3)n1 | 13.3% |
| NC(=O)[C@@H]1CCCN1C(=O)c1cn(C/C=C/c2ccccc2)nn1 | 57.1% |
| CCC(=O)N1CCCC(Cn2cc(-c3ccc(F)cc3)nn2)C1 (stereo unspecified) | -14.2% |
| COc1ccc(OC)c(C2c3c(n[nH]c3C)N=C3COC(=O)C32)c1 (stereo unspecified) | -15% |
| CN1CCC(NC(=O)NCc2csc(Br)c2)CC1 | 45.9% |
| CN(C)Cc1cn(-c2ccccc2C(=O)NCCC2CCCN2C)cn1 (stereo unspecified) | 10% |
| CCOc1c(Br)cc(CNCCc2nnc3n2CCCCC3)cc1OC | 55.4% |
| Cn1cnnc1C1CCCN(C(=O)COCc2ccccc2)C1 (stereo unspecified) | 45.7% |
| O=C(O)c1cc(-c2ccoc2)cc(S(=O)(=O)NC2CC2)c1 | 27.6% |
| CC(C)NC(=O)N1CCCC(Cn2cc(-c3ccc(F)cc3)nn2)C1 (stereo unspecified) | 38.5% |
| CCc1cnc(N)nc1NCCCn1cc(Cl)cn1 | 64.1% |
| COc1ncccc1-c1ncccc1NC(=O)C(C)C | 24.3% |

| Structure (SMILES) | INHIBITION |
| --- | --- |
| CN(C)CCn1nc(C2CCN(Cc3ccccc3)C2)c2cccnc21 (stereo unspecified) | 28.3% |
| Cn1ccnc1CNCC1CCCN1c1cccnn1 (stereo unspecified) | -31.5% |
| Cc1ccccc1CC1(CO)CCCN(c2ncncc2C(C)C)C1 (stereo unspecified) | 68.4% |
| COc1ccc(CCC2CCCN(C(=O)c3cnc(N)nc3C)C2)cc1 (stereo unspecified) | 34.9% |
| CCN1CCC2(CC1)CC(NC(=O)c1ccnnc1)c1ccccc12 (stereo unspecified) | -9.42% |
| Cc1nc(CN(C)Cc2cc3c(cc2OC(F)F)OCO3)oc1C | 11.3% |
| CCc1noc(CNC2CCCN(Cc3noc(C4CC4)n3)C2)n1 (stereo unspecified) | -6.14% |
| CC(C)C(=O)N1CC[C@H]2N(C)CC[C@@]2(C(=O)Nc2cccnc2)CC1 | -22.2% |
| CC(C)c1noc(OCc2cccc(S(=O)(=O)N(C)C)c2)n1 | 37.8% |
| COCCN1CCO[C@H]2CCN(C(=O)c3ccnnc3)CC[C@@H]21 | 55.6% |
| COCC(=O)NCC1CCC(c2ccnc3ncnn23)CC1 (stereo unspecified) | 15.5% |
| Cc1cc(-c2cnc(N(C)C)nc2C2CCCCN2C(=O)C2CC2)on1 (stereo unspecified) | -11.59% |
| CN(C)Cc1cc(-c2nccn2CCc2cccnc2)ccc1O | 31.3% |
| c1cncc(CN2CCCC(Nc3ncnc4c3CCNCC4)C2)c1 (stereo unspecified) | 20.9% |
| CCc1c(C(=O)O)nnn1-c1cc(C)ccc1C | -7.83% |
